# KDM5B inhibitor: blocks human KDM5B histone demethylase activity; KDM5B demethylase, FDH-coupled NADH fluorescence (FDH is formaldehyde dehydrogenase); Potency, µM (highest dose often 57.7 µM), usual class: inhibitors; hit rate 2.6% among 220,000; further: potency means the concentration at half of the fitted maximal effect; 0% is about no effect; nearly all actives have a fitted effect of over 70% in size
#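 KDM5BΔAP (200 nM final) in 50 mM HEPES pH 7.5, 0.01% Tween-20 was preincubated 10 min at RT with compound over a concentration range. Substrate mix (H3K4me3 12.5 µM, α-KG 25 µM, Fe²⁺, ascorbate, NAD⁺, FDH) was added, and NADH fluorescence change over 30 min gave dose-response curves.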
# SNCA viab count: counter-screen for SNCA expression inhibitors: cell viability | hit rate 0.12% among 150,000 | Potency, µM (titrated, usually from 57.1 µM), for the others: top-dose activity change, negative = cytotoxicity, most hits filed as cytotoxic | HEK-293-SNCA-luc viability, GF-AFC fluorescence, 24 h;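 further: potency means the concentration at half of the fitted maximal effect; 0% = DMSO-treated cells and -100% = medium-only wells without cells; nearly all actives have a fitted effect of over 30% in size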
#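 Cytotoxicity counterscreen: after 24 h compound treatment of genome-edited SNCA-luciferase HEK-293 cells, live-cell protease substrate GF-AFC read by fluorescence after 30 min; activity scaled between DMSO (0%) and medium-only (-100%), curves Hill-fitted.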
# IP6K1 inhibitor: inhibitors of human IP6K1; IP6K1 kinase, ADP-Glo luminescence, 2 h; hits give low values; hit rate 0.81% among 140,000; Q92551; activity change, % (series mostly up to about 58 µM); in the data active means activity change below about -25%; further: on the % scale 0 is the no-effect control and ±100 the full control effect
# Target sequence (Q92551 whole entry, looked up): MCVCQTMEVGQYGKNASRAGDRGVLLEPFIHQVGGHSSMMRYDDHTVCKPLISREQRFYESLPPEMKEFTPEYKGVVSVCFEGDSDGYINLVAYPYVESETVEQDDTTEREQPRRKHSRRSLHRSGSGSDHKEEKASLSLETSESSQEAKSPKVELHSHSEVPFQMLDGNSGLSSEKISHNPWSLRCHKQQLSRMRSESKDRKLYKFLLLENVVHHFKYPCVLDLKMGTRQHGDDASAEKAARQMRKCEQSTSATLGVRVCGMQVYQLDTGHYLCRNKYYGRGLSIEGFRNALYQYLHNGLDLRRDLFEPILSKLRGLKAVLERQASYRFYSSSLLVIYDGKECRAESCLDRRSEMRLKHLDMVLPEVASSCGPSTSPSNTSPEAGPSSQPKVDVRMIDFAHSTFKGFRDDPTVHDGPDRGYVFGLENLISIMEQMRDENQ
#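 ADP-Glo luminescence measures ADP made by human IP6K1 during a 2 h RT reaction with ATP/IP6 (mix at 1.3 mM/130 uM); top library doses 57.5 and 19.1 uM final.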
# SNCA expr inhib: reduces expression of the alpha-synuclein gene. HEK-293 SNCA-luciferase knock-in, luminescence, 24 h. Potency, µM (titrated, usually from 57.2 µM), inactives show at the highest dose activity change, negative = inhibition, actives largely listed as inhibitors. hit rate 0.17% among 140,000. AID 1671194;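 further: potency means the concentration at half of the fitted maximal effect; plate controls were DMSO cells for no effect and cell-free wells for full effect; nearly all actives have a fitted effect of over 45% in size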
# * marks the source's active call; other numbers are inactive results; i = inactive; u = inconclusive; x = no result shown; [ ] = dose if it differs, or a comment. Only some compounds are listed: those with a hit (about 3% of all), similar ones and a draw of the others. Unless noted, the call rests on the fitted dose curve; in most records, active means well fitted curve in the direction sought with a large enough effect; inconclusive means small, poorly fitted or top-dose-only effect, or another doubt; inactive means no such curve, though single readings can be large; an effect the other way counts as inactive or inconclusive.
SMILES,KDM5B inhibitor,SNCA viab count,IP6K1 inhibitor,SNCA expr inhib
O=C(CCCCCCCC(=O)Nc1ccc(C(=O)c2ccccc2)cc1)Nc1ccc(C(=O)c2ccccc2)cc1,i,x,x,x
Cc1nc2scc(CC(=O)N3CCOCC3)n2c(=O)c1-c1cc(C)n(-c2ccc(C(C)C)cc2)n1,25.1µM*,-2.7%,5.1,-2.3%
O=C(Cc1c[nH]c2ncc(-c3cccc(F)c3)cc12)NCc1cccnc1,u,-14.1%[87.6 µM],-2.5,-27.1%[87.6 µM]
CN(C)C[C@@H]1CN(c2ncccn2)C[C@H]1NS(=O)(=O)c1cccs1,u,12.0%,30.8,18.6%
COc1ccc(OC)c(NC(=O)CSc2c3c(nc4cc(Cl)ccc24)CCCC3)c1,i,-6.2%,23.3,1.7%
CN1CCc2[nH]cnc2C12CCN(C(=O)c1cc(=O)[nH]c3ccccc13)CC2,20µM*,-21.0%,4.6,4.4%
COc1ccc(-c2ccc3nnc(CNC(=O)c4cccc(OC(F)(F)F)c4)n3n2)cc1,u,-4.8%,15.4,2.5%
Cc1nc2ccccc2c(C)c1CC(=O)NCC1CC1,i,x,x,x
COCC(=O)NC[C@H]1CCN(Cc2ccc(Cl)cc2)C[C@H]1N(C)C,i,0.0%[12.5 µM],11.7,9.7%
Cc1ccc(-c2cc3c(ccn3C(C)C)c(C(=O)NCc3c(C)cc(C)[nH]c3=O)n2)cn1,u,-10.2%[87.6 µM],-13.8,-22.1%[87.6 µM]
CCCNC(=O)Cn1ccn2nc3c(c2c1=O)CCCC3,i,1.7%,28.6,-4.2%
Cc1cccc(CNC(=O)c2ccc(Cn3c(SCc4cccc(F)c4)nc4cccnc43)cc2)c1,u,-11.3%,-52.6*,-7.1%
c1ccc(CCN2CCNc3cc(-c4cn[nH]c4)ncc3C2)cc1,u,u,-11.7,13.1%[87.6 µM]
COc1ccc(CN2CCNc3cc(Nc4ccccc4)ncc3C2)cc1O,28.2µM*,-28.9%[87.6 µM],3.4,u
COc1ccc(-n2nnnc2SCC(=O)NC(C)c2ccc(-c3ccccc3)cc2)cc1 (stereo not drawn),i,x,x,x
COCC(=O)NC[C@H]1CCN(Cc2ccc(C#N)cc2)C[C@H]1N(C)C,17.8µM*,-6.6%[12.5 µM],11.8,37.9%
CN1CCC2(C1)CN(Cc1ccccc1)c1ccc(C(=O)Nc3ccn(C)n3)cc12 (stereo not drawn),u,0.5%[87.6 µM],7.0,29.4%[87.6 µM]
CNC(=O)c1cc(-c2cccc(OC)c2OC)cc2c1OCCN2Cc1cccnc1,31.6µM*,-8.2%[87.6 µM],-20.2,-14.0%[87.6 µM]
COc1ccc(NC(=O)c2cc3n(n2)CC(c2ccc4c(c2)OCO4)OC3)c(OC)c1 (stereo not drawn),35.5µM*,-10.8%,-4.1,-22.7%
CN1CCC(N2CC[C@H](c3nc4ccc(C#N)cc4[nH]3)C2)CC1,35.5µM*,-0.8%[87.6 µM],-11.2,-18.6%[87.6 µM]
CNC(=O)C1CCN(C(=O)c2ccc(-c3ccccc3OC)cc2)CC1,x,2.7%[12.5 µM],3.1,25.8%
COc1cccc(NC(=O)c2ccc3c(c2)NC(C)(CNc2ccccc2)CO3)c1 (stereo not drawn),12.6µM*,u,22.9,u
CCc1ccc(CN2CC3ON=C(C(=O)O)C3C2)cc1 (stereo not drawn),112µM*,6.5%[87.6 µM],-2.4,-16.7%[87.6 µM]
COc1ccccc1-c1cc(C(=O)NCc2ccc(F)cc2)c2cnn(C)c2n1,89.1µM*,-3.4%,-3.6,-18.6%
CCc1ccc(NC(=O)Nc2ccc3sc(NS(=O)(=O)c4ccccc4)nc3c2)cc1,i,x,x,x
SMILES,KDM5B inhibitor,SNCA viab count,IP6K1 inhibitor,SNCA expr inhib
Cc1nn(-c2ccccc2)c2c1C(C(C)C)N(C1CCCN(C(=O)c3ccc(C(F)(F)F)cc3)C1)C2=O (stereo not drawn),x,x,-3.0,x
O=[S+]([O-])(CCC(F)(F)F)N1CCCN(c2ccc3nnc(-c4ccccc4)n3n2)CC1,x,x,4.1,x
COc1ccc(CCNC(=O)c2cccnc2N2CC3CC(C2)[C@H]2CCCC(=O)N2C3)cc1OC (stereo partly drawn),u,4.6%,18.8,6.4%
O=C(NCC1Cn2cccc2C(=O)N1Cc1ccccc1)c1ccsc1 (stereo not drawn),i,8.4%,-4.5,1.6%
CCN(CC)C(=O)Cn1c(=O)c2c(ncn2Cc2ccco2)n(Cc2ccccc2)c1=O,i,x,x,x
Cc1cccc(-n2nc(-c3c(C)nc4scc(CC(=O)NC(C)C)n4c3=O)cc2C)c1,u,5.8%,27.6,-1.2%
CC(=O)Nc1ccc(OC/C=C/c2ccccc2)cc1,i,x,x,x
CC(C)c1nc(CNC(=O)c2ccc(N3CCCC(C(N)=O)C3)nc2)no1 (stereo not drawn),i,6.2%,8.0,-2.3%
CCN1CC(Nc2ccc(-c3nc(CCCc4ccccc4)no3)cn2)CC1=O (stereo not drawn),28.2µM*,7.4%,10.1,4.4%
O=C(Cn1ccn2nc(-c3ccc(F)cc3)c(CO)c2c1=O)Nc1cc(F)ccc1Cl,i,-18.3%,5.3,u
c1ccc(Nc2cc3c(cn2)CN(Cc2ccsc2)CCN3)cc1,39.8µM*,u,12.0,26.9%[87.6 µM]
COc1ccc(-c2cccc(C(=O)N3CCC(NC(=O)c4ccc(C)cc4)CC3)c2)nn1,x,x,4.8,x
Cc1nc2scc(CC(=O)NCC(C)C)n2c(=O)c1-c1cc(C)n(-c2ccc(C(C)C)cc2)n1,28.2µM*,1.9%,-6.1,-3.8%
CCS(=O)(=O)Nc1ccc2[nH]c(O)c(C(=Nc3ccc(CN4CCCCC4)cc3)c3ccccc3)c2c1,x,u,x,1.21µM*
Cc1cn2nc(C(=O)NCc3ccc(Cl)cc3)cc2c(N(C)Cc2ccccc2)n1,14.1µM*,8.0%,4.6,0.8%
COc1ccc(-c2nc3cc(C)ccc3cc2CN2CCC(NC(C)=O)C2)cc1 (stereo not drawn),20µM*,-2.4%,9.2,-7.3%
Cc1ccc(-c2nnc([C@H]3CCN(c4ncccn4)C3)o2)cc1,39.8µM*,-3.3%[87.6 µM],23.0,18.6%[87.6 µM]
Cc1ccsc1C(=O)N1CCc2c(nc3cc[nH]n3c2=O)C1,31.6µM*,-3.0%,24.3,3.4%
COc1ccccc1-c1nc(C(=O)N2CCC(C#N)CC2)n2ccccc12,28.2µM*,2.2%,9.4,-6.8%
c1ccc(OCc2noc(-c3ccc(NCC4CCCCO4)nc3)n2)cc1 (stereo not drawn),u,-9.0%,13.0,133.4%
COc1cccc([S+](=O)([O-])N2CCC(c3nnc4n3C(C(=O)O)CC4)CC2)c1 (stereo not drawn),79.4µM*,2.8%,-4.7,-12.4%
Cc1ccc(-c2nc(S(=O)(=O)c3ccc(F)cc3)c(N(C)C)o2)cc1,i,x,x,x
Cc1cn2nc(C(=O)Nc3ccccc3F)cc2c(N(C)Cc2ccccc2)n1,22.4µM*,2.3%,-11.1,-9.0%
CN1C(=O)C(c2ccccc2)CC12CCN(C(=O)C1CCC1)CC2 (stereo not drawn),i,2.4%,-5.1,-16.0%
CNC(=O)c1cc(-c2ccnc(NC(C)=O)c2)cc2c1OCCN2Cc1cccnc1,39.8µM*,-0.4%[87.6 µM],-12.1,57.0%[87.6 µM]

# Screening results: PubChem, National Center for Advancing Translational Sciences (NCATS)
